Molecules are shown by their SMILES. Results filed as inconclusive are left out. Where a call stands in place of a potency, no number is given. Activity calls are given as the source filed them. Calls follow the shape of the dose curve; as a rule, active = well fitted inhibition curve with a large enough effect; inconclusive = small, poorly fitted or top-dose-only effect; inactive = no such curve, though single readings can be large or run the other way. Numbered stars: 1 amine (or outer) side, 2 acyl side, 3 side chain; on linkers, the order of the positions; unused ones are H or OH. Square brackets hold non-standard residues; d marks the D form. Peptide text beside a SMILES is read from it. ξ: configuration not given here. X4 = O=C(C1CC2(c3ccc(O)cc3)c3ccccc3NC2N1[*:1])[*:2]; ξW = NC(Cc1c[nH]c2ccccc12)C(=O)O; ξY = NC(Cc1ccc(O)cc1)C(=O)O
Potency is read from the fitted curve at half-maximal effect.

This assay in a line: qHTS for Hypoxia signaling pathway (HIF-1) antagonists against the NCATS CANVASS Library (AID 1347374). Also: nearly all actives have a fitted effect of over 60% in size. The conditions noted are these: HRE-bla ME-180 cells, HIF-1 beta-lactamase reporter, CoCl2; series mostly up to 38.3 µM. The source says: Natural products and their derivatives continue to be wellsprings of nascent therapeutic potential. However, many laboratories have limited resources for biological evaluation, leaving their previously isolated or synthesized compounds largely or completely untested. To address this issue, the Canvass library of natural products was assembled (https://tripod.nih.gov/canvass), in collaboration with academic and industry researchers, for quantitative high-throughput screening (qHTS) across a diverse set of cell-based and biochemical assays. […] We collected pure natural products to circumvent deconvolution and structure elucidation due to time and resource limitations. The library was formatted into 1536-well plates and evaluated in 50 qHTS (in an 11-pnt concentration series) bioassays with broad scope of disease-relevant mechanisms. The resulting data set from 50 different assays was then systematically analyzed to identify overall trends and specific natural products with interesting biological activities. Reported herein are the results of each individual qHTS and their corresponding assay protocol. During hypoxic conditions, the cellular responses are regulated in large part through the activation of the heterodimeric transcription factor called hypoxia-inducible factor-1 (HIF-1). The assay used is a beta-lactamase reporter gene under control of the hypoxia responsive element (HRE) that has been stably integrated into ME-180 cells. This assay identifies inducers of the HIF-1-signaling pathway. The cytotoxicity of the compound library against HRE-bla ME-180 cell line was tested in parallel by measuring cell viability using CellTiter-Glo assay (Promega, Madison, WI) in the same assay wells. The compounds were also tested for auto fluorescence that may interfere with the biological target readout resulting in potential false positives and/or negatives. National Center for Advancing Translational Sciences (NCATS), Rockville, MD National Institute of Health (NIH), Bethesda, Maryland
HIF-1 antagonist assay protocol: 1. HRE-bla ME-180 cells were dispensed at 2,000 cells per well in 5 uL of assay medium containing 0.5% dialyzed FBS into black wall/clear-bottom 1536-well plates using a Multidrop Combi (Thermo Scientific, Waltham, MA) dispenser. 2. After the assay plates were incubated at 37C and 5% CO2 for 5 hrs, 23 nL of compounds dissolved in DMSO, positive controls or DMSO only was transferred to each well of the assay plate using a Pintool station (Kalypsys, San Diego, CA). 3. One microliter of 60 uM CoCl2 (which enhance the stability of HIF-1alpha) or 1 uL of assay medium was added to the wells using BioRAPTR dispenser. 4. The assay plates were then incubated at 37C and 5% CO2 for 17 hrs. 5. One microliter of CCF4 dye was added the assay plate and incubated at room temperature for 2 hours. 6. The fluorescence intensity was obtained using the EnVision (PerkinElmer, Shelton, CT) plate reader using a 405 nm excitation, and 460 and 530 nm emission filters. 7. To assess cell viability (and for data normalization), 4uL of CellTiter-Glo (Promega) was added to the assay plate using the BioRAPTR dispenser and incubated at room temperature for 30 min. 8. Luminescence signal was obtained using the ViewLux microplate reader (PerkinElmer) using a clear emission mirror, and a 15 sec exposure time, 1x binning settings.
Regarding `C/C=C/C(=O)[C@@H](C)C1=CC(=O)C2=C(O[C@@]34CC[C@H](O)C(C)(C)[C@@H]3CC[C@H](C)[C@@]4(C)C2)C1=O`, the Potency is 2.11 µM (active).

As to `O=c1cc(-c2ccc(O)cc2)oc2c([C@@H]3OC(CO)[C@H](O)[C@@H](O)[C@H]3O)c(O)cc(O)c12` (stereo not given in full), the Potency entry is “inactive”.

Regarding `C/C=C/c1cc(OC)c2c(c1)[C@@H](C)[C@H](c1ccc(O)c(OC)c1)O2`, the Potency result was “inactive”.

For `O=C1c2c(O)cc(O)cc2O[C@@H](c2ccc(O)cc2)[C@@H]1c1c(O)cc(O)c2c(=O)cc(-c3ccc(O)c(O)c3)oc12`, the Potency result is “inactive”.

As to `O=Cc1ccc2n1C[C@@]1(OC2)O[C@H](CO)[C@@H](O)[C@@H]1O`, the Potency result is “inactive”.

With `CC[C@@H]1C[C@@]2(CC)OC(=O)[C@@]3(CC)OC(=O)[C@@H]1[C@@H]23`, the Potency entry was “inactive”.

Regarding `C[C@@H]1C[C@H]2C[C@]3(CCCCN3C)[C@@H]3C[C@H]2[C@H](C1)N(C)C3`, the Potency result is “inactive”.

On to `CC1C(=O)C23CCC1C[C@]21O[C@@H]2C(C)(C)C=CC(=O)[C@@]23COC1=O` (stereo not given in full), for which the Potency entry was “inactive”.

Consider `C[C@]12CC[C@]3(C1)[C@H](CC2=O)CC(OC(=O)c1ccccc1)[C@H]1[C@@](CO)(C(=O)O)CCC[C@@]13C` (stereo not given in full), for which the Potency result is “inactive”.

For the compound `C=C1[C@H]2CC[C@@]3(C=CC(=O)[C@@](C)(CCC(=O)Nc4c(O)ccc(C(=O)O)c4O)C3C2)[C@H]1O` (stereo not given in full), the Potency entry was “inactive”.

For the compound `C=C1C[C@@]23C=CC(=O)[C@@](C)(CCC(=O)Nc4c(OC5O[C@H](CO)[C@@H](O)[C@H](O)[C@H]5O)ccc(C(=O)O)c4O)C2C[C@@H]1CC3` (stereo not given in full), the Potency entry was “inactive”.

With `C[C@@H]1O[C@@H](O[C@@H]2[C@@H](O)[C@H](O[C@@H]3[C@@H](O)[C@@H](O)C(O[C@H]4[C@H](OC(=O)[C@]56CCC(C)(C)C[C@H]5C5=CCC7[C@@]8(C)C[C@H](O)[C@H](O[C@@H]9C[C@H](CO)[C@@H](O)[C@H](O)[C@H]9O)[C@@](C)(CO)C8[C@H](O)C[C@@]7(C)[C@]5(C)CC6)OC[C@H](O)[C@@H]4O)O[C@H]3C)OC[C@H]2O)[C@H](O)[C@H](O)[C@H]1O` (stereo not given in full), the Potency entry is “inactive”.

For `C=C1C(=O)C[C@H]2C[C@@H]1[C@]2(C)CCC=C(C)C`, the Potency result was “inactive”.

Regarding `CC1(C)CCC[C@]2(C)[C@@H]1CC[C@@]13C[C@@H](CC[C@H]12)C(C)(O)C3` (stereo not given in full), the Potency result is “inactive”.

As to `C[C@@]12CCC[C@@](C)(C(=O)O)[C@H]1C[C@@H](O)[C@]13C[C@H]4C[C@H](O[C@@]4(C)C1)[C@@H]23`, the Potency entry was “inactive”.

For `O=C(O)CC1OCc2c(O)cccc21` (stereo not given), the Potency result is “inactive”.

For `Cc1cc(O)cc2oc(C[C@H](C)O)cc(=O)c12`, the Potency entry is “inactive”.

Turning to `C[C@@H]1C(=O)[C@]23CC[C@H]1C[C@]21O[C@H]2C(C)(C)C=CC(=O)[C@]23COC1=O`, the Potency entry is “inactive”.

In the case of `CC[C@H](C)[C@H](NC(=O)C(Cc1ccc(O)cc1)NC(=O)C(Cc1c[nH]c2ccccc12)NC(=O)[C@H](C)N)C(=O)N1C(C(=O)NC(Cc2ccc(O)cc2)C(=O)O)CC2(c3ccc(O)cc3)c3ccccc3NC12` (stereo not given in full) (H-A[ξW][ξY]I[X4][ξY]-OH), the Potency result is “inactive”.

As to `COc1cc(/C=C2/C(=O)N(c3ccc(O)cc3C(=O)O)[C@H](c3ccc(O)c(OC)c3)C2C(=O)Nc2ccc(O)cc2C(=O)O)ccc1O` (stereo not given in full), the Potency is 8.38 µM (active).

`CS/C=C/C(N)=O`: the Potency entry is “inactive”.

Regarding `CN1CCc2cc3c(c4c2[C@H]1[C@@H](O)c1ccccc1-4)OCO3`, the Potency was 11.8 µM (active).

As for `C=C1C(=O)O[C@H]2[C@H]1CC/C(CO)=C\CC[C@@]1(C)O[C@@H]21`, the Potency was 4.72 µM (active).

Take `CCC1=C2CCCN3C(=O)O[C@H]([C@H]1OC(C)=O)[C@H]23`: the Potency entry is “inactive”.

On to `C=CC(C)(C)C(=O)[C@@H](C)[C@@H]1CC[C@](C)(C=C)O1`, for which the Potency entry was “inactive”.

For `CCCCCCCCCCCCCCCC(=O)OC/C=C(\C)CCCC(C)CC(C)C(C)C` (stereo not given), the Potency entry was “inactive”.

With `C[C@@H](O)[C@H]1OC(=O)C=C2[C@]3(C)[C@H]4[C@H](OC(=O)[C@@]4(C)[C@@H](O)[C@H]4O[C@H]43)[C@H]3O[C@@]231`, the Potency was 1.49 µM (active).

Regarding `CCCCCCC[C@@H](C/C=C/CCC(=O)NCCc1c[nH]c2ccccc12)OC`, the Potency entry is “inactive”.

Consider `COc1ccc(CCCc2cc(O)c(OC)c(O)c2)c(O)c1O`, for which the Potency result is “inactive”.

As to `CC1(C)[C@H](Br)CC[C@]23C[C@]4(C)C(=O)CC12C[C@H]34`, the Potency result was “inactive”.

Turning to `CC(=O)O[C@@H]1C=C2C(=O)OC[C@]2(O)[C@@]2(C)CCCC(C)(C)[C@H]12`, the Potency is 7.47 µM (active).

Regarding `C[C@@H]1C(=O)[C@]23CC[C@H]1C[C@]21O[C@H]2C(C)(C)C=CC(=O)[C@@]23COC1=O`, the Potency is 23.6 µM (active).

As to `C[C@@H]1O[C@H](c2c(O)cc(O)c3c(=O)cc(-c4ccc(O)cc4)oc23)[C@H](O)[C@H](O)[C@H]1O`, the Potency entry is “inactive”.

For the compound `O=C1C[C@@H](c2ccc(O)c(-c3c(O)cc(O)c4c3O[C@H](c3ccc(O)cc3)CC4=O)c2)Oc2cc(O)cc(O)c21`, the Potency result was “inactive”.

On to `O=C(O)[C@@]12CO[C@@]3(O)C4CCN(CC[C@H]31)[C@H]4c1c2[nH]c2ccccc12`, for which the Potency entry is “inactive”.

`C=C1C[C@@]23C=CC(=O)[C@@](C)(CCCC(C)C(=O)O)[C@@H]2C[C@@H]1CC3` (stereo not given in full): the Potency result was “inactive”.

Consider `CN1C(=O)[C@]23SS[C@@]1(C)C(=O)N2[C@H]1Nc2ccccc2[C@]1(c1c[nH]c2ccccc12)[C@@H]3O`, for which the Potency is 0.941 µM (active).

As to `Oc1ccc(/C=C2/c3cc(O)cc(O)c3C(c3ccc(O)cc3)[C@H]2c2cc(O)cc(O)c2)cc1` (stereo not given in full), the Potency entry was “inactive”.

Take `C=C(NC(=O)c1csc(-c2nc3c(cc2O)-c2nc(cs2)C(=O)NC(C(C)O)C(=O)N/C(=C(\C)O)c2nc(cs2)C(=O)NC2c4nc(cs4)C(=O)NC(COC(=O)c4c5c6c(cccc6n4O)COC(=O)[C@@H](OC4C[C@](C)(O)[C@H](N(C)C)[C@H](C)O4)C2OC5)c2nc-3cs2)n1)C(N)=O` (stereo not given in full): the Potency entry is “inactive”.

Turning to `CC(=O)O[C@H]1CC[C@@]2(C)C(CC[C@]3(C)C2CC=C2C4CC(C)(C)CC[C@]4(C)CC[C@]23C)C1(C)C` (stereo not given in full), the Potency result was “inactive”.

For the origin of these results see PubChem BioAssay (NCATS).
